# Experimental data taken from PubChem BioAssay.
# Activity calls are given as the source filed them.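 How the source made its calls: active means compounds killing one labelled cell type while sparing the other, by normalised counts and ratio limits, not self-fluorescent; inactive means the rest.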
# Test: differential killing of epithelial or mesenchymal cells, primary screen, imaging, PC-3E GFP, TEM4-18 mCherry, co-culture (AID 1345086);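 further: cells exposed to compound for 72 h before imaging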;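 on red/green cell ratio (normalised): normalised mesenchymal count divided by normalised epithelial count so high means epithelial killing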
# Settings: imaging cell counts, at 1 µM; for red/green cell ratio (normalised): actives lie on both sides, counts scaled to control wells, 1 = unselective
# [1] = measured here: epithelial PC-3E GFP cell survival
# [2] = measured here: mesenchymal TEM4-18 mCherry cell survival
SMILES,red/green cell ratio (normalised),normalised cell number [1],normalised cell number [2]
CC[C@H](O)c1oc(=O)cc(OC)c1C,0.96 (inactive),1.01,0.97
Cc1[nH]cc[n+]1CC1CCC2C(C1=O)c1ccccc1N2C (stereo not given),0.73 (inactive),1.19,0.87
CC(=O)O[C@@H]1CC2C(C)(C)[C@H](O)C[C@H](O)[C@]2(C)C2CC[C@@]3(C)[C@H](c4ccoc4)OC(=O)[C@H]4O[C@]43[C@@]21C (stereo not given in full),1.01 (inactive),1.01,1.03
CC(C)c1c(O)ccc2c1CCC1C(C)(C)CCC[C@]21C (stereo not given in full),0.99 (inactive),1.08,1.07
CC(C)CCCC(C)C1CCC2C3CC[C@H]4CC(=O)CC[C@]4(C)C3CC[C@]12C (stereo not given in full),0.94 (inactive),1.04,0.97
COc1c(O)cc2c(c1O)C(=O)O[C@@H](C)[C@@H]2O,1 (inactive),1.01,1.02
COc1cc(O)c2c(c1)C(=O)C1=C(C2=O)C(OC)OC1 (stereo not given),1.02 (inactive),0.9,0.92
Cc1cccc(CN2CCN(C(c3ccccc3)c3ccc(Cl)c(C)c3)CC2)c1 (stereo not given),0.79 (inactive),1.23,0.97
COc1ccc2oc(-c3ccccc3OC)cc(=O)c2c1,0.85 (inactive),1.16,0.98
CCC(C)[C@H]1O[C@]2(CC[C@@H]1C)C[C@@H]1C[C@@H](C/C=C(\C)[C@@H](OC3C[C@H](OC)C(O[C@H]4C[C@H](OC)[C@@H](O)[C@H](C)O4)[C@H](C)O3)[C@@H](C)/C=C/C=C3\COC4[C@H](O)C(C)=C[C@@H](C(=O)O1)[C@]34O)O2 (stereo not given in full),0.84 (inactive),1.17,0.97
O=C(NCC1O[C@@H](OC2C(NC(=O)c3ccccc3)C[C@@H](NC(=O)c3ccccc3)[C@H](OC3OC(COS(=O)(=O)O)[C@@H](OS(=O)(=O)O)[C@H](NC(=O)c4ccccc4)[C@H]3OS(=O)(=O)O)[C@H]2OS(=O)(=O)O)[C@H](OS(=O)(=O)O)[C@@H](OS(=O)(=O)O)C1OS(=O)(=O)O)c1ccccc1 (stereo not given in full),1.21 (inactive),0.96,1.16
CC(C)(C)[Si](C)(C)OCC1O[C@H](Sc2ccccc2)[C@H]2NC(=O)O[C@H]2C1O (stereo not given in full),1.07 (inactive),0.97,1.05
CC(=O)O[C@H]1CC2CCC3C(CC[C@@]4(C)C3C[C@H]([N+]3(C)CCCCC3)[C@@H]4OC(C)=O)[C@@]2(C)C[C@@H]1[N+]1(C)CCCCC1 (stereo not given in full),0.99 (inactive),0.95,0.94
CCCCC/C=C/C1=C(CO)[C@H](O)[C@H]2O[C@H]2[C@@H]1O,1 (inactive),1.08,1.08
OC[C@H]1O[C@H](Oc2cc(O)cc(/C=C/c3ccc(O)cc3)c2)[C@H](O)[C@@H](O)[C@@H]1O,0.79 (inactive),1.3,1.03
C#C[C@]1(O)CC[C@@H]2C3[C@H](C)CC4=C(CCC(=O)C4)[C@H]3CC[C@@]21C (stereo not given in full),1.13 (inactive),1.07,1.21
C/C=C/[C@@H]1OC2=C(C(=O)O[C@H]2C)[C@H](O)[C@H]1O,0.96 (inactive),0.76,0.73
C=C(C)[C@@H]1CC[C@]2(CO)CC[C@]3(C)[C@H](CCC4[C@@]5(C)CC[C@H](O)C(C)(C)C5CC[C@]43C)C12 (stereo not given in full),0.84 (inactive),1.09,0.91
CC(C)CC1C(=O)OC(C(C)C)C(=O)N(C)C(C(C)C)C(=O)OC(C(C)C)C(=O)N(C)C(C(C)C)C(=O)OC(C(C)C)C(=O)N1C (stereo not given),0.99 (inactive),1.17,1.15
COc1cc(C)c(Oc2cc(C)cc(O)c2O)c(O)c1,0.97 (inactive),1.18,1.15

SMILES,red/green cell ratio (normalised),normalised cell number [1],normalised cell number [2]
OC[C@H]1O[C@@](CO)(O[C@@H]2O[C@H](CO)[C@@H](O)[C@H](O)[C@H]2O)[C@@H](O[C@@H]2O[C@H](CO)[C@@H](O)[C@H](O)[C@H]2O)[C@@H]1O,0.9 (inactive),1.13,1.01
COC(=O)[C@@]12Oc3ccc(-c4ccc5c(c4O)C(O)=C4C(=O)C[C@H](C)[C@H](O)[C@]4(C(=O)OC)O5)c(O)c3C(O)=C1C(=O)C[C@H](C)[C@@H]2O,1.15 (inactive),0.96,1.1
COc1cc2c(c3oc4ccccc4c(=O)c13)[C@@H]1C=CO[C@@H]1O2,0.91 (inactive),0.44,0.4
CC(CCC(=O)O)[C@H]1CCC2C3CC[C@@H]4C[C@H](O)CC[C@]4(C)C3C[C@H](O)[C@@]21C (stereo not given in full),1.05 (inactive),0.86,0.91
C=C1CC[C@@]2(C)[C@H](C)CC[C@H](O)[C@@]2(CCC=C(C)C)[C@@H]1Cc1c[nH]c2ccccc12,0.97 (inactive),0.88,0.85
Cc1cc(O)c2c(c1)Cc1cccc(O)c1C2=O,0.94 (inactive),1.28,1.2
O=c1c(O)c(-c2ccccc2)oc2ccc3occc3c12,0.81 (inactive),1.22,0.99
O=C(O)[C@@H](S)[C@@H](S)C(=O)O,1.16 (inactive),0.95,1.1
CC1OC(O[C@H]2/C=C/C=C/C=C/C=C/C=C/C=C/C=C/[C@H](C)[C@@H](O)[C@@H](C)[C@H](C)OC(=O)CC(O)CC(O)CCC(O)C(O)CC(O)C[C@]3(O)C[C@H](O)C(C(=O)O)C(C2)O3)C(O)[C@@H](N)C1O (stereo not given in full),1 (inactive),1.18,1.18
O=C(NCC1O[C@@H](OC2C(NC(=O)OCc3ccccc3)C[C@@H](NC(=O)OCc3ccccc3)[C@H](OC3OC(COS(=O)(=O)O)[C@@H](OS(=O)(=O)O)[C@H](NC(=O)OCc4ccccc4)[C@H]3OS(=O)(=O)O)[C@H]2OS(=O)(=O)O)[C@H](OS(=O)(=O)O)[C@@H](OS(=O)(=O)O)C1OS(=O)(=O)O)OCc1ccccc1 (stereo not given in full),1.03 (inactive),0.88,0.91
O=C(O)c1ccc(-c2ccccc2)cc1,0.96 (inactive),1.01,0.97
CC1(C)S[C@@H]2[C@H](NC(=O)C(NC(=O)N3CCNC3=O)c3ccccc3)C(=O)N2C1C(=O)O (stereo not given in full),0.99 (inactive),1.15,1.14
O=C(O)CC1OCc2c(O)cccc21 (stereo not given),0.47 (inactive),0.95,0.44
CC1CCCC(O)/C=C/C(O)C(=O)c2c(O)cc(O)cc2CC(=O)O1 (stereo not given),1.11 (inactive),0.89,0.99
CCCCCCCCCCCCCc1ccco1,1.13 (inactive),0.74,0.83
CC(CCOc1ccc(C(=O)O)cc1)C(=O)O (stereo not given),1.1 (inactive),1.03,1.14
CC(C)CCCC(C)[C@H]1CCC2C3C=CC4=CC(=O)CC[C@]4(C)C3CC[C@@]21C (stereo not given in full),0.99 (inactive),0.94,0.93
[N-]=[N+]=N[C@H]1[C@H](Sc2ccccc2)OC(CO)C(O)[C@@H]1O (stereo not given in full),0.98 (inactive),1.08,1.06
CN(C(=O)Cc1ccccc1)C1C(O[C@@H]2OC(COS(=O)(=O)O)C(NC(=O)Cc3ccccc3)[C@H](OS(=O)(=O)O)[C@H]2OS(=O)(=O)O)OC2C[C@@H](NC(=O)Cc3ccccc3)[C@@H](OC3C(NC(=O)Cc4ccccc4)C[C@@H](NC(=O)Cc4ccccc4)[C@H](OS(=O)(=O)O)[C@H]3OS(=O)(=O)O)OC2C1OS(=O)(=O)O (stereo not given in full),0.95 (inactive),1.04,0.99
COc1ccc2oc(-c3ccccc3)c(OC)c(=O)c2c1,0.79 (inactive),1.37,1.08

SMILES,red/green cell ratio (normalised),normalised cell number [1],normalised cell number [2]
COc1cccc2c1C(=O)OCc1cc(C)cc(O)c1O2,0.9 (inactive),1.17,1.05
CC(=O)NCCc1ccc(O)c(-c2c(O)c(O)c3c(c2O)C(=O)c2c(cc(O)c(C(=O)O)c2C(=O)O)C3=O)c1,1.13 (inactive),0.95,1.07
COC1=CC(=O)OC1(O)C(C)C (stereo not given),1.07 (inactive),0.83,0.89
NC(=O)C[C@H](NC(=O)OCc1ccccc1)C(=O)O,1.25 (inactive),0.87,1.08
O=c1c2cc(O)c(O)cc2oc2cc(O)c(C3O[C@H](CO)[C@H](O)[C@@H](O)[C@H]3O)c(O)c12 (stereo not given in full),0.86 (inactive),0.99,0.85
CC(=O)OCC(=O)[C@@]1(O)CCC2C3C[C@H](C)C4=CC(=O)C=CC4(C)C3[C@@H](O)CC21C (stereo not given in full),1.09 (inactive),1.16,1.27
COC(=O)c1cc(Br)ccc1Cl,1.04 (inactive),1.12,1.17
CC[C@H](C)/C=C/C1=CC2=C(Cl)C(=O)[C@@]3(C)OC(=O)C(C(=O)[C@@H](C)[C@@H](C)O)=C3C2=CO1,0.99 (inactive),0.92,0.91
O=C(O)c1c(Cl)nc(Cl)c2ccccc12,1.02 (inactive),0.97,0.99
CC(=O)OC1CC(C)OC(=O)CCC(O)CC1=O (stereo not given),0.98 (inactive),0.98,0.96
C[C@H](Oc1ccc(Oc2ccc3ncc(Cl)nc3c2)cc1)C(=O)O,0.92 (inactive),1.29,1.18
O=C(O)c1cn(C2CC2)c2cc(N3CCN(c4ccc(Cl)cc4Cl)CC3)c(F)cc2c1=O,0.98 (inactive),1,0.98
CCCCCCCCC[C@H]1O[C@]2(O)CC[C@H](O)[C@]2(O)[C@@H]1O,0.97 (inactive),0.93,0.91
COC(=O)C12C(C(C)=O)OC(CC(O)C1O)C2C (stereo not given),0.97 (inactive),1.04,1.01
Cc1c(F)c(F)cc2c(=O)n(N)c(=O)n(C3CC3)c12,0.9 (inactive),0.79,0.71
C[C@@H]1C[C@H](O)[C@@H](O)CO1,0.94 (inactive),1.12,1.05
C[C@H](O)[C@@H]1N[C@H]2N(C1=O)c1ccccc1C21CC2C(=O)NC1c1nc3ccccc3c(=O)n12 (stereo not given in full),1.08 (inactive),0.88,0.95
COc1cc(C(=O)O)cc(OC)c1O,1.08 (inactive),1,1.07
Cc1ccc(S(=O)(=O)O[C@H]2CCOC2=O)cc1,0.92 (inactive),1.16,1.06
O=C(O)c1ccc([C@H](O)c2ccccc2)cn1,1.05 (inactive),1.03,1.09
